About 83,000 compounds went through this panel and 20% of them were active in at least one assay; those are over-represented in the sample as a whole.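 Compound tested at a single concentration for 48 hours in 96-well plates; a percent growth value below 10 was scored as active.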 A number with no mark means an inactive call. Activity calls are given as the source filed them.

What all share (test): NCI-60 one-dose screen, 48 h (100 = growth as untreated, 0 = no growth, -100 = all killed)
One assay deals with SK-MEL-2 melanoma. The settings on record: 10 µM unless noted.
The next assay deals with EKVX NSCLC. Conditions: 10 µM unless noted.
A further assay has as its system SN12C renal. The settings on record: 10 µM unless noted.
A further assay relates to UO-31 renal. Conditions: 10 µM unless noted.
The test system of the next assay is TK-10 renal. The settings on record: 10 µM unless noted.
A further assay deals with ACHN renal. Conditions: 10 µM unless noted.
Another assay relates to CAKI-1 renal. The settings on record: 10 µM unless noted.
For another assay, the system named is A498 renal. The settings on record: 10 µM unless noted.
In the next assay the test system is CCRF-CEM leukemia. Conditions: 10 µM unless noted.
For the next assay, the system named is MOLT-4 leukemia. The settings on record: 10 µM unless noted.
Another assay deals with SR leukemia. The settings on record: 10 µM unless noted.
The test system of a further assay is RPMI-8226 leukemia. The settings on record: 10 µM unless noted.
A further assay has as its system OVCAR-8 ovarian. Conditions: 10 µM unless noted.
The subject of a further assay is OVCAR-4 ovarian. The settings on record: 10 µM.
The test system of the next assay is SK-OV-3 ovarian. Conditions: 10 µM unless noted.
In the next assay the test system is IGROV1 ovarian. Conditions: 10 µM unless noted.
The test system of the next assay is HS 578T breast. Conditions: 10 µM unless noted.
The subject of a further assay is NCI/ADR-RES ovarian. The settings on record: 10 µM unless noted.
In a further assay the test system is OVCAR-3 ovarian. Conditions: 10 µM unless noted.

`COc1ccc(C(=O)/C=C/c2ccccn2)c(O)c1`: the growth in the assay with SK-MEL-2 melanoma is 89.6%; in the assay on EKVX NSCLC, 94.2%; in the assay on SN12C renal it was 77.8%; in the assay on UO-31 renal, 53.1%; in the assay on TK-10 renal it was 92.4%; with ACHN renal, 45%. For the same compound, the growth in the assay with CAKI-1 renal was 61.3%; in the assay with A498 renal, 91.3%; in the assay with CCRF-CEM leukemia, 10.4%; in the assay with MOLT-4 leukemia, 74.2%; in the assay on SR leukemia, -1.93% (active); with RPMI-8226 leukemia it was 6.35% (active). Moreover, the growth with OVCAR-8 ovarian was 92.6%; in the assay with OVCAR-4 ovarian, 92.1%; in the assay with SK-OV-3 ovarian, 98.6%; in the assay on IGROV1 ovarian, 46.8%; with HS 578T breast it was 87.5%; in the assay on NCI/ADR-RES ovarian, 94%.
On to `COC(=O)[C@]1(C)CC[C@]2(C)CC[C@]3(C)C(=CC(=O)[C@@H]4[C@@]5(C)CCC(=O)NC(C)(C)[C@@H]5CC[C@]43C)[C@@H]2C1`, for which the growth in the assay on SK-MEL-2 melanoma is -83.2% [100 µM] (active); with EKVX NSCLC, -45.1% [100 µM] (active); in the assay with SN12C renal it was -81.1% [100 µM] (active); with UO-31 renal, -93.3% [100 µM] (active); in the assay with TK-10 renal it was -26.3% [100 µM] (active); in the assay on ACHN renal, -39.8% [100 µM] (active). Besides, the growth in the assay on CAKI-1 renal was -20% [100 µM] (active); in the assay with A498 renal it was -91.4% [100 µM] (active); in the assay with CCRF-CEM leukemia, -25.4% [100 µM] (active); with MOLT-4 leukemia, -20.7% [100 µM] (active); in the assay with SR leukemia, 32.7% [100 µM]; in the assay with RPMI-8226 leukemia, -44.5% [100 µM] (active). In addition, the growth in the assay on OVCAR-8 ovarian is -39.8% [100 µM] (active); in the assay on SK-OV-3 ovarian it was -16.8% [100 µM] (active); with IGROV1 ovarian, -55.5% [100 µM] (active); with OVCAR-3 ovarian it was -70.4% [100 µM] (active); in the assay on HS 578T breast it was -30.4% [100 µM] (active); with NCI/ADR-RES ovarian it was -71.9% [100 µM] (active).
On to `C#C[C@]1(O)CC[C@H]2[C@@H]3CC=C4c5nc(Nc6ccc(OC)cc6OC)sc5CC[C@]4(C)[C@H]3CC[C@@]21C`, for which the growth with SK-MEL-2 melanoma is -10.1% (active); with EKVX NSCLC, 24.7%; in the assay on SN12C renal it was 37.6%; with UO-31 renal it was 13.2%; in the assay on TK-10 renal, 51.3%; in the assay on ACHN renal it was 32.6%. In addition, the growth was 26.4% in the assay on CAKI-1 renal; -56% (active) in the assay with A498 renal; 16.9% in the assay on CCRF-CEM leukemia; 4.56% (active) in the assay on MOLT-4 leukemia; 5.67% (active) in the assay on SR leukemia; -26.1% (active) with RPMI-8226 leukemia. Moreover, the growth in the assay on OVCAR-8 ovarian is 59.4%; in the assay with OVCAR-4 ovarian it was 44.7%; in the assay on IGROV1 ovarian, 43.2%; in the assay with OVCAR-3 ovarian, 26.4%; in the assay on NCI/ADR-RES ovarian, 50.3%.
For the compound `COc1ccc(-c2cc(-c3ccccc3)nc(SCCCCCC(=O)NO)n2)cc1`, the growth in the assay with SK-MEL-2 melanoma is 61.4%; in the assay with EKVX NSCLC, 67.5%; in the assay with SN12C renal, 81.4%; in the assay on UO-31 renal, 41.6%; with TK-10 renal it was 34.8%; with ACHN renal it was 48.9%. For the same compound, the growth is 33.4% in the assay with CAKI-1 renal; 57.1% in the assay on A498 renal; 13.8% with CCRF-CEM leukemia; 9.24% (active) with MOLT-4 leukemia; 21.9% with SR leukemia; 21.2% with RPMI-8226 leukemia. The growth with OVCAR-8 ovarian is 36.1%; with OVCAR-4 ovarian, 80.1%; in the assay with SK-OV-3 ovarian, 50.3%; in the assay with IGROV1 ovarian, 51.7%; in the assay on OVCAR-3 ovarian, 65%; in the assay on HS 578T breast it was 56%. Also, the growth with NCI/ADR-RES ovarian was 56.9%.
`CC(C)[C@H]1COC(=O)N1[C@@H]1C(=O)N([C@@H](CCC(=O)N2CCN(C3CCCC3)CC2)C(=O)N[C@@H]2CCCc3ccccc32)[C@@H]1/C=C/c1cccc(Cl)c1`: the growth was 60% with SK-MEL-2 melanoma; 58.8% with EKVX NSCLC; 59.6% with SN12C renal; 43.5% in the assay on UO-31 renal; 54.2% in the assay with TK-10 renal; 57.8% with ACHN renal. Besides, the growth in the assay on CAKI-1 renal was 59.3%; in the assay on A498 renal, 27.9%; in the assay with CCRF-CEM leukemia, 42%; with MOLT-4 leukemia it was 24.1%; in the assay with SR leukemia, 19.2%; in the assay on RPMI-8226 leukemia, 22.2%. The growth in the assay with OVCAR-8 ovarian was 74.5%; in the assay with OVCAR-4 ovarian it was 68.3%; in the assay on SK-OV-3 ovarian it was 88.1%; in the assay with IGROV1 ovarian it was 48.4%; in the assay on HS 578T breast, 64.3%; in the assay on NCI/ADR-RES ovarian it was 64.1%.
In the case of `O=c1cc(-c2ccccc2)oc2cc(OCc3cn(Cc4ccc(F)cc4)nn3)cc(O)c12`, the growth in the assay with SK-MEL-2 melanoma is -39.8% [100 µM] (active); with EKVX NSCLC it was 60.1% [100 µM]; in the assay on SN12C renal, 58.1% [100 µM]; in the assay on UO-31 renal it was 67% [100 µM]; in the assay with TK-10 renal, 0.593% [100 µM] (active); in the assay with ACHN renal it was 5.21% [100 µM] (active). Besides, the growth was 58.7% [100 µM] in the assay on CAKI-1 renal; 63.1% [100 µM] in the assay with A498 renal; 109% [100 µM] in the assay with CCRF-CEM leukemia; 95.5% [100 µM] in the assay with MOLT-4 leukemia; 96.8% [100 µM] with SR leukemia; 93.7% [100 µM] with RPMI-8226 leukemia. Moreover, the growth with OVCAR-8 ovarian is 20.4% [100 µM]; in the assay on SK-OV-3 ovarian it was 20.6% [100 µM]; in the assay on IGROV1 ovarian, 31.2% [100 µM]; in the assay on OVCAR-3 ovarian, 61.7% [100 µM]; in the assay on HS 578T breast it was 9.08% [100 µM] (active); with NCI/ADR-RES ovarian it was 43.2% [100 µM].
As to `CC1(C)S[C@@H]2[C@H](NC(=O)[C@H](C(=O)O)c3cccs3)C(=O)N2[C@H]1C(=O)O`, the growth with SK-MEL-2 melanoma was 98.2%; with EKVX NSCLC, 93.1%; with SN12C renal, 104%; in the assay with UO-31 renal, 85.6%; in the assay with TK-10 renal, 103%; in the assay with ACHN renal it was 95.2%. The growth in the assay on CAKI-1 renal is 93.2%; with A498 renal, 118%; with CCRF-CEM leukemia it was 105%; with MOLT-4 leukemia, 125%; in the assay on SR leukemia, 102%; with RPMI-8226 leukemia, 117%. Also, the growth in the assay on OVCAR-8 ovarian is 98.7%; in the assay with OVCAR-4 ovarian, 112%; in the assay on SK-OV-3 ovarian, 105%; in the assay on IGROV1 ovarian, 109%; in the assay with OVCAR-3 ovarian, 111%; in the assay on NCI/ADR-RES ovarian, 102%.
